# Test results: PubChem BioAssay AID2782 (National Center for Advancing Translational Sciences (NCATS), 2010)
# Records with an inconclusive call do not appear. Unmarked numbers belong to inactive results. Calls of active or inactive are those of the source. Calls follow the shape of the dose curve; as a rule, active = well fitted inhibition curve with a large enough effect in the polarisation, with a control signal flat (not every such curve was filed as active); inconclusive = small, poorly fitted or top-dose-only effect, or effect the other way, or a change in a side signal; inactive = no such curve, though single readings can be large or run the other way; the % refers to the polarisation.
# Experiment: Confirmation of Inhibitors Targeting the Menin-MLL Interaction in MLL Related Leukemias: Competition With Texas Red Labeled MLL-derived Mutant Peptide
# Conditions: fluorescence polarization, Texas Red MLL peptide displacement; series mostly up to 94.6 µM; FP change, negative = inhibition: at the top concentration
# How it was run: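 Hits from the primary screen were retested: compounds were incubated 1 hr at ambient with 200 nM menin, 50 nM Texas Red mutant peptide and 25 nM fluorescein wild-type peptide (Tris pH 7.5, BSA-supplemented buffer), then fluorescence polarization was read.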
# % is scaled to controls: 0 for no effect and ±100 for the full control effect; potency is read from the fitted curve at half-maximal effect.
SMILES,Potency,"FP change, negative = inhibition"
CCC[n+]1c2ccccc2cc2ccccc21,31.7 µM (active),–
COc1ccc(NC(=O)N2CC[C@@]3(CCCN(C(=O)c4csnn4)C3)C2)cc1,–,17.4%
CCOc1ccc(-c2nn(-c3ccccc3)cc2/C=C2\SC(N)=NC2=O)cc1C,–,46.8% [at 288 µM]
COc1ccc(CNC(=O)C(c2ccc(O)cc2)N(Cc2ccco2)C(=O)c2snc(C(N)=O)c2N)cc1 (stereo not given),–,35.1% [at 288 µM]
Cc1nn(-c2ccccc2)c2nc(N)c(C(N)=O)cc12,–,-10.8%
O=C(Nc1nccs1)C(Br)C(Br)c1ccccc1 (stereo not given),–,-29% [at 288 µM]
CCc1cc2c(N3CCN(c4nnc(CC)s4)CC3)ncnc2s1,11.2 µM (active),–
NC(=O)c1cc2ccccc2o/c1=N/NC(=O)c1cccc(F)c1,–,-15.5%
CN1C[C@@H]2C[C@H]1CN2c1cc2c(cc1F)c(=O)c(C(=O)O)cn2C1CC1,–,-15.4%
Cc1ccc(S(=O)(=O)c2cc(OC(=O)c3ccco3)ccc2OC(=O)c2ccco2)cc1,–,33.4% [at 288 µM]
Cn1ncc2c(N3CCCCC3)nc(NCCCO)nc21,–,-1.8%
COc1cc(OC)c2ccc(=O)oc2c1C(CCN1CCOCC1)c1ccc(N(C)C)cc1 (stereo not given),–,32.5%
COc1ccc(OC)c(C(c2c(C)[nH][nH]c2=O)c2c(C)[nH][nH]c2=O)c1,–,-9.46% [at 288 µM]
COc1ccccc1NS(=O)(=O)c1cc(N2Cc3ccccc3C2=N)ccc1N1CCOCC1,50.1 µM (active),–
CCCC(=O)Nc1cccc(NC(=O)c2ccc([N+](=O)[O-])cc2Cl)c1,–,-11.1% [at 288 µM]
CC(=O)c1c(O)cc(O)cc1CC(=O)O,–,-19.4%
Cc1ccc(C(=O)Sc2cccccc2=O)cc1,–,3.99% [at 288 µM]
O=[N+]([O-])c1ccc(S(=O)(=O)c2ccccc2)nc1,–,-18.6% [at 288 µM]

SMILES,Potency,"FP change, negative = inhibition"
CC(=O)O[C@H]1CSC[C@H]1NC(=O)c1ccccc1,–,7.12%
Cc1sc2ncnc(NC3CCN(Cc4ccccc4)CC3)c2c1C,28.2 µM (active),–
CCN1CCN(CC(=O)Nc2ccc(C(C)=O)cc2)CC1,–,-11.2%
O=C(Nc1nnc(-c2ccccc2SCc2ccccc2)s1)Nc1ccccc1F,22.4 µM (active),–
Cc1cc2c(N)cccc2nn1,141 µM (active),–
O=C(Cn1c(=O)c2c3c(sc2n(Cc2ccccc2)c1=O)CCCC3)NCCO,–,2.49% [at 288 µM]
Cc1nc(N2CCN(C)CC2)c2c3c(sc2n1)CCCC3,126 µM (active),–
CC(=O)NC1C(=O)N(CCN2CCOCC2)c2ccc(C)cc21 (stereo not given),71 µM (active),–
COc1ccc(-c2cc(=O)c3c(O)cc(O)c(-c4cc(-c5cc(=O)c6c(O)cc(O)cc6o5)ccc4OC)c3o2)cc1,–,47.8% [at 288 µM]
Cc1cc(N/N=C/c2ccc(O)cc2)c2cccc(C)c2n1,71 µM (active),–
O=C(/C=C/c1ccccc1)c1cccs1,–,34.2% [at 288 µM]
O=C(c1cc2c(=O)n3ccccc3nc2s1)N1CCOCC1,–,-18.6% [at 288 µM]
CCCCC(=O)NC(=S)Nc1nnn(CCC)n1,–,-5.61%
CC(C)Cc1cc(C(=O)NCCCN2CCOCC2)no1,–,4.95%
CCc1nnc(NC(=O)C2(C)COC(c3ccc(OC)cc3)OC2)s1 (stereo not given),–,12.7%
CN[C@H]1[C@H](O)[C@@H](O[C@@H]2[C@H](O)[C@@H](O[C@H]3OC(CN)=CC[C@H]3N)[C@@H](N)C[C@H]2N)OC[C@@]1(C)O,–,-11.3%
CN(C)c1ccc(N=Nc2ccc(C(=O)O)cc2)cc1,141 µM (active),–
